About 83,000 compounds went through this panel and 20% of them were active in at least one assay; those are over-represented in the sample as a whole.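 Step 1: grow cells in 96-well plates. Step 2: add test compound at a single concentration. Step 3: incubate 48 h. Step 4: record percent growth.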 Unmarked numbers belong to inactive results. Activity calls are given as the source filed them. How the source made its calls: active means growth percent below 10; inactive means the rest.

Some test systems named below: RPMI-8226 leukemia; OVCAR-8 ovarian; OVCAR-5 ovarian; OVCAR-4 ovarian; SK-OV-3 ovarian; IGROV1 ovarian; OVCAR-3 ovarian; HS 578T breast; NCI/ADR-RES ovarian; T-47D breast.
What all share (experiment): NCI-60 one-dose screen, 48 h (100 = growth as untreated, 0 = no growth, -100 = all killed)
Holding throughout (conditions): 10 µM unless noted

Consider `COC(=O)c1nc(-c2ccccc2)oc1S(=O)(=O)n1nc(-c2ccccc2)cc1N`, for which the growth was 57.1% in the assay on RPMI-8226 leukemia; 75.8% in the assay with OVCAR-8 ovarian; 93.5% in the assay on OVCAR-5 ovarian; 107% in the assay on OVCAR-4 ovarian; 106% in the assay with SK-OV-3 ovarian; 73.6% in the assay with IGROV1 ovarian. Moreover, the growth with OVCAR-3 ovarian is 68.3%; with HS 578T breast, 101%; in the assay on NCI/ADR-RES ovarian, 99%; with T-47D breast, 49.5%.

`O=C1NN(c2ccccc2)C(c2ccc3c(c2)OCO3)N2CCC[C@@H]12` (stereo not given in full): the growth in the assay on RPMI-8226 leukemia was 105%; in the assay with OVCAR-8 ovarian it was 96.8%; with OVCAR-5 ovarian, 108%; with OVCAR-4 ovarian it was 108%; with SK-OV-3 ovarian, 99%; with IGROV1 ovarian it was 89.7%. Also, the growth with OVCAR-3 ovarian is 100%; in the assay on HS 578T breast, 104%; in the assay on NCI/ADR-RES ovarian, 97.9%; in the assay with T-47D breast, 90.9%.

`COCCOCCOCc1n(Cc2ccc3ccccc3n2)c2ccccc2[n+]1Cc1ccc2ccccc2n1`: the growth is 1.07% (active) in the assay on RPMI-8226 leukemia; 19.9% with OVCAR-8 ovarian; 40.6% in the assay with OVCAR-5 ovarian; 15.4% in the assay on OVCAR-4 ovarian; 21.3% in the assay on SK-OV-3 ovarian; 20.2% in the assay with IGROV1 ovarian. For the same compound, the growth with OVCAR-3 ovarian is 7.54% (active); in the assay with HS 578T breast, 47.1%; in the assay with NCI/ADR-RES ovarian it was 102%; in the assay with T-47D breast it was -4.32% (active).

Take `Cc1cc2ccccc2c[n+]1CC(=O)c1ccc(-c2ccccc2)cc1`: the growth is 19.6% with RPMI-8226 leukemia; 43.8% with OVCAR-8 ovarian; 73.1% in the assay with OVCAR-5 ovarian; 9.69% (active) with OVCAR-4 ovarian; 64.1% in the assay on SK-OV-3 ovarian; 49.2% with IGROV1 ovarian. Moreover, the growth in the assay on OVCAR-3 ovarian was 31.9%; in the assay on HS 578T breast, 83.5%; in the assay with NCI/ADR-RES ovarian it was 101%; with T-47D breast, 38.2%.

In the case of `CCCCc1nc(Cl)c(C2CC(c3ccc(Cl)cc3)=NN2c2cc(Cl)cc(Cl)c2)[nH]1` (stereo not given), the growth in the assay on RPMI-8226 leukemia is 90.9%; with OVCAR-8 ovarian, 68.5%; with OVCAR-5 ovarian it was 94.2%; with OVCAR-4 ovarian it was 63.5%; in the assay on SK-OV-3 ovarian it was 92.4%; in the assay on IGROV1 ovarian it was 71.1%. Besides, the growth in the assay on OVCAR-3 ovarian is 65.9%; in the assay on HS 578T breast, 59.6%; in the assay on NCI/ADR-RES ovarian, 78.8%; with T-47D breast, 75%.

Regarding `CN1CCN(S(=O)(=O)O[C@@H]2C(=O)N(c3cc4c5ccccc5ccc4c4ccccc34)[C@H]2c2ccc(F)cn2)CC1`, the growth in the assay on RPMI-8226 leukemia was 79.7%; in the assay on OVCAR-8 ovarian, 85.7%; with OVCAR-5 ovarian it was 108%; in the assay on OVCAR-4 ovarian, 99.1%; in the assay with SK-OV-3 ovarian it was 97.9%; with IGROV1 ovarian, 87.8%. Moreover, the growth was 88.4% in the assay with OVCAR-3 ovarian, 84.1% in the assay on HS 578T breast, 92.2% with NCI/ADR-RES ovarian and 78.9% with T-47D breast.

As to `COc1ccc(C2=NN(c3ccc(S(N)(=O)=O)cc3)C(c3ccc(Cl)cc3)C2)c(O)c1` (stereo not given), the growth in the assay on RPMI-8226 leukemia is 4.28% (active); with OVCAR-8 ovarian it was 54.6%; with OVCAR-5 ovarian, 78.3%; with OVCAR-4 ovarian, 50.5%; in the assay on SK-OV-3 ovarian it was 85.3%; with IGROV1 ovarian, 50.1%. Moreover, the growth in the assay on OVCAR-3 ovarian was 58.6%; in the assay with HS 578T breast, 70.5%; with NCI/ADR-RES ovarian, 52.5%; with T-47D breast, 33.8%.

With `COc1ccc2nc3c(n2c1)C(=O)C(=O)c1ccccc1-3`, the growth is -0.676% (active) with RPMI-8226 leukemia; 9.51% (active) in the assay with OVCAR-8 ovarian; -79.9% (active) in the assay with OVCAR-5 ovarian; -81.3% (active) in the assay with OVCAR-4 ovarian; 24.8% in the assay with SK-OV-3 ovarian; 0.7% (active) in the assay on IGROV1 ovarian. The growth in the assay with OVCAR-3 ovarian is -22.8% (active); in the assay with HS 578T breast, -6.35% (active); in the assay on NCI/ADR-RES ovarian, -7.37% (active); in the assay on T-47D breast it was 21.4%.

Turning to `Cc1c(C(=O)Nc2nc3ccccc3[nH]2)cnn1-c1ccccn1`, the growth is 95.6% in the assay on RPMI-8226 leukemia; 98.3% in the assay on OVCAR-8 ovarian; 108% in the assay with OVCAR-5 ovarian; 105% with OVCAR-4 ovarian; 104% in the assay with SK-OV-3 ovarian; 114% in the assay with IGROV1 ovarian. Also, the growth was 112% in the assay on OVCAR-3 ovarian, 112% in the assay on HS 578T breast, 106% in the assay with NCI/ADR-RES ovarian and 101% with T-47D breast.

On to `O=CN1N=C(c2ccc3c(c2)OCO3)CC1c1cccc(Nc2ccnc3cc(C(F)(F)F)ccc23)c1` (stereo not given), for which the growth was 40.2% in the assay on RPMI-8226 leukemia; 83.8% in the assay on OVCAR-8 ovarian; 97.7% in the assay on OVCAR-5 ovarian; 69.6% with OVCAR-4 ovarian; 77.4% with SK-OV-3 ovarian; 91.8% with IGROV1 ovarian. Also, the growth in the assay on OVCAR-3 ovarian is 67.4%; in the assay on HS 578T breast it was 96.1%; in the assay with NCI/ADR-RES ovarian it was 76.8%; in the assay with T-47D breast it was 45.8%.

In the case of `NS(=O)(=O)c1ccc(C2C3=C(CCCC3=O)OC3=C2C(=O)c2ccccc2C3=O)cc1` (stereo not given), the growth was -35.8% (active) in the assay on RPMI-8226 leukemia; -14.5% (active) with OVCAR-8 ovarian; -53.1% (active) in the assay with OVCAR-5 ovarian; -96.6% (active) in the assay with OVCAR-4 ovarian; -23.9% (active) with SK-OV-3 ovarian; -52.3% (active) in the assay with IGROV1 ovarian. Moreover, the growth was -66.1% (active) in the assay on OVCAR-3 ovarian, -5.38% (active) in the assay on HS 578T breast, 56.9% in the assay with NCI/ADR-RES ovarian and -50.7% (active) in the assay with T-47D breast.

For `C=C(C)[C@@H]1CCC=C2CC[C@]3(C)[C@H](CC[C@@H]4[C@@]5(C)CCCNC(C)(C)[C@@H]5CC[C@]43C)[C@H]21`, the growth was -11.9% (active) in the assay with RPMI-8226 leukemia; 3.48% (active) in the assay on OVCAR-8 ovarian; 56.4% in the assay on OVCAR-5 ovarian; 36.7% with OVCAR-4 ovarian; 112% in the assay with SK-OV-3 ovarian; 23.5% with IGROV1 ovarian. Besides, the growth in the assay on OVCAR-3 ovarian is 41.2%; in the assay on HS 578T breast, 97.2%; in the assay on NCI/ADR-RES ovarian it was 55.1%; with T-47D breast, 60.2%.

(Values after PubChem BioAssay (NCI).)
